From PubChem BioAssay (Tox21) come the findings set out here.

Molecules are shown by their SMILES. Several values for one entry are separate records, joined by “and”; a condition that tells them apart may be missing. Identical values can stand only once. Inconclusive results are not listed. Activity calls are given as the source filed them. Unless noted, the call rests on the fitted dose curve; in most records, active means well fitted curve in the direction sought with a large enough effect in the repeat runs; inconclusive means weak or mixed curves; inactive means no such curve, though single readings can be large; an effect the other way counts as inactive or inconclusive.

The target of assay [1] is Acetylcholinesterase (Homo sapiens) (UniProt P22303). Description: Acetylcholinesterase (AChE) small molecule antagonists: enzyme-based qHTS assay (AID 1347397; calls by dose curve; further: nearly all actives have a fitted effect of over 55% in size). The conditions noted are these: Potency: AChE enzyme activity inhibition. The procedure, abridged:
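Enzyme inhibition was scored from DTNB-detected thiocholine formed by recombinant human AChE acting on acetylthiocholine. The 30 min compound preincubation and 10 min substrate reaction were both run at room temperature, with DMSO as vehicle control.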

Assay [2] has the same target. Description: Acetylcholinesterase (AChE) small molecule antagonists: fluorescence cell-based qHTS assay (AID 1347398; calls by dose curve; further: nearly all actives have a fitted effect of over 50% in size). The conditions noted are these: Potency: AChE activity. An outline of the steps:
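Endogenous acetylcholinesterase of SH-SY5Y neuroblastoma cells is measured in situ. After overnight attachment and 30 min compound exposure, cells receive acetylthiocholine and Thiolite Green; fluorescence is read after 40 min at room temperature.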
In general terms: Quantitative high-throughput screening tests each substance at several concentrations.

Assay [3] shares this target. As to the kind of experiment: Acetylcholinesterase (AChE) small molecule antagonists: enzyme-based qHTS assay with human liver microsomes (AID 1347399; calls by dose curve; further: nearly all actives have a fitted effect of over 60% in size; further: potency means the concentration at half of the fitted maximal effect). The conditions noted are these: Potency: qHTS inhibition. The procedure, abridged:
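Recombinant human AChE (50 mU/mL in the enzyme mix) and human liver microsomes (0.25 mg/mL final) were preincubated with compound and NADPH (0.25 mg/mL final) for 30 min at 37 C. Acetylthiocholine/DTNB was then added; thiocholine was read colorimetrically after 10 min at room temperature.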

Assay [4] deals with Cytochrome P450 2D6 (Homo sapiens) (UniProt P10635). Description: Cytochrome P450 Family 2 Subfamily D Member 6 (CYP2D6) small molecule antagonists: luciferase reporter qHTS assay (AID 1671196). Further: nearly all actives have a fitted effect of over 50% in size. Further: potency means the concentration at half of the fitted maximal effect. An outline of the steps:
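Cell-free P450-Glo system: CYP2D6 with proluciferin substrate was pre-incubated with compound for 10 min, then reacted with NADPH regeneration for 1 h at room temperature. Luciferin product was detected after 20 min, and data were reported as relative luminescence units.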
Background: In a reporter assay the amount or activity of a reporter protein is the signal.

Assay [5] deals with Cytochrome P450 2C19 (Homo sapiens) (UniProt P33261). As to the kind of experiment: Cytochrome P450 Family 2 Subfamily C Member 19 (CYP2C19) small molecule antagonists: luciferase reporter qHTS assay (AID 1671197). Further: nearly all actives have a fitted effect of over 65% in size. Further: potency means the concentration at half of the fitted maximal effect. The procedure, abridged: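 Quantitative high-throughput screen of the Tox21 library using CYP2C19 with proluciferin substrate. Reaction: NADPH regeneration, 37C, 1 h, after 10 min compound preincubation at room temperature. Readout: luminescence.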

The target in assay [6] is Cytochrome P450 2C9 (Homo sapiens) (UniProt P11712). As to the kind of experiment: Cytochrome P450 Family 2 Subfamily C Member 9 (CYP2C9) small molecule antagonists: luciferase reporter qHTS assay (AID 1671198). Further: nearly all actives have a fitted effect of over 50% in size. Further: potency means the concentration at half of the fitted maximal effect. An outline of the steps:
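P450-Glo proluciferin substrate with CYP2C9 enzyme; 10 min RT preincubation, then NADPH regeneration 1 h at 37C; luciferin detection reagent 20 min RT, luminescence in relative luminescence units.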

In assay [7] the target is Voltage-gated inwardly rectifying potassium channel KCNH2 (Homo sapiens) (UniProt Q12809). Description: Human Ether-a-go-go-Related Gene (hERG) channel small molecule antagonists: fluorescence cell-based qHTS assay (AID 1671200). Further: nearly all actives have a fitted effect of over 50% in size. Further: potency means the concentration at half of the fitted maximal effect. The procedure, abridged:
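Measured: Tl+ flux via fluorescence (480/540 nm) in hERG-expressing U2OS cells after 1 h dye loading at room temperature.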
A general note: The hERG channel carries a current that helps repolarise heart muscle cells.

Assay [8] concerns the target Cytochrome P450 3A4 (Homo sapiens) (UniProt P08684). As to the kind of experiment: Cytochrome P450 Family 3 Subfamily A Member 4 (CYP3A4) small molecule antagonists: luciferase reporter qHTS assay (AID 1671201). Further: nearly all actives have a fitted effect of over 50% in size. Further: potency means the concentration at half of the fitted maximal effect. An outline of the steps:
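Setup: enzyme-substrate mix, compound pin transfer, 10 min RT. Reaction: NADPH regeneration solution, 1 h RT. Readout: detection reagent stops turnover, luminescence measured after 20 min, expressed in relative luminescence units.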

Assay [9] concerns the target Acetylcholinesterase (Homo sapiens) (UniProt P22303). As to the kind of experiment: Acetylcholinesterase (AChE) small molecule antagonists: colormetric cell-based qHTS assay (AID 1347395; calls by dose curve; further: nearly all actives have a fitted effect of over 30% in size; further: potency means the concentration at half of the fitted maximal effect). The procedure, abridged: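 Neuroblastoma line SH-SY5Y supplied the enzyme; cells were preincubated with compound for 30 min at 37 C and 5% CO2. Acetylthiocholine with DTNB was then added for 90 min at 37 C, and thiocholine was measured by colour.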

Assay [10] has as its target Cytochrome P450 1A2 (Homo sapiens) (UniProt P05177). Description: Cytochrome P450 Family 1 Subfamily A Member 2 (CYP1A2) small molecule antagonists: luciferase reporter qHTS assay (AID 1671199). Further: nearly all actives have a fitted effect of over 50% in size. Further: potency means the concentration at half of the fitted maximal effect. The procedure, abridged:
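P450-Glo CYP1A2 enzyme–proluciferin substrate mix with compound 10 min at room temperature, then NADPH regeneration 1 h at room temperature. Luciferin detection reagent added, luminescence read after 20 min; furafylline positive control.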

Sequence of Cytochrome P450 3A4 (Homo sapiens) (P08684 whole entry, looked up): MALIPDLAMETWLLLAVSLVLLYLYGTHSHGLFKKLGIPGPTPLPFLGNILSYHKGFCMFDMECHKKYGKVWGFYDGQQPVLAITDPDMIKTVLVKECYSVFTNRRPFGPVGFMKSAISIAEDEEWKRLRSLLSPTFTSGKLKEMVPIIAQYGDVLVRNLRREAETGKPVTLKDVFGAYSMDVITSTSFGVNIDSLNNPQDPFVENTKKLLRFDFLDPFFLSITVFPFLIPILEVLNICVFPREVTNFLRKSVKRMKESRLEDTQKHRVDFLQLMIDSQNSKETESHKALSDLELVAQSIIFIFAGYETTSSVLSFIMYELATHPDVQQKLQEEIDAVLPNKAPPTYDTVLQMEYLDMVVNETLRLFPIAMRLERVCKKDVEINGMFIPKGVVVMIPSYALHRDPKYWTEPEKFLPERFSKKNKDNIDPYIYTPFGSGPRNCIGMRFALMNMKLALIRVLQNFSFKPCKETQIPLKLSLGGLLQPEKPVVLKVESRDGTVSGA
Sequence of Acetylcholinesterase (Homo sapiens) (P22303 whole entry, looked up): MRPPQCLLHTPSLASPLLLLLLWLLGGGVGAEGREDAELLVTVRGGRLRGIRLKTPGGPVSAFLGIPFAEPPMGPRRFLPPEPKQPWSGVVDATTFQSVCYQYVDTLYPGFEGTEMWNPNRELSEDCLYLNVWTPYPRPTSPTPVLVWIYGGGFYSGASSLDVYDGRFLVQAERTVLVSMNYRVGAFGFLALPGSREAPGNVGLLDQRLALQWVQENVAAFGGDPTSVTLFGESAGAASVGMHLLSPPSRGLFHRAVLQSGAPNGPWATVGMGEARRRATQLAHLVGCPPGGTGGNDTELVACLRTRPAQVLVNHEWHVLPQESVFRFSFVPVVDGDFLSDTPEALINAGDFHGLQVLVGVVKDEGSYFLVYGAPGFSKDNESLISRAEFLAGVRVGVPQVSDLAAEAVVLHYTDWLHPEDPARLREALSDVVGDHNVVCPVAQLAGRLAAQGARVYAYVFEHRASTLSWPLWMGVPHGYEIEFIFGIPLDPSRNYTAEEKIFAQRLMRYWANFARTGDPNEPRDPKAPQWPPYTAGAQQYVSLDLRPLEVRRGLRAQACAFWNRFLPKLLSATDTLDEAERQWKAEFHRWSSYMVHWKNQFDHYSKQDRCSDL
Sequence of Cytochrome P450 2C19 (Homo sapiens) (P33261 whole entry, looked up): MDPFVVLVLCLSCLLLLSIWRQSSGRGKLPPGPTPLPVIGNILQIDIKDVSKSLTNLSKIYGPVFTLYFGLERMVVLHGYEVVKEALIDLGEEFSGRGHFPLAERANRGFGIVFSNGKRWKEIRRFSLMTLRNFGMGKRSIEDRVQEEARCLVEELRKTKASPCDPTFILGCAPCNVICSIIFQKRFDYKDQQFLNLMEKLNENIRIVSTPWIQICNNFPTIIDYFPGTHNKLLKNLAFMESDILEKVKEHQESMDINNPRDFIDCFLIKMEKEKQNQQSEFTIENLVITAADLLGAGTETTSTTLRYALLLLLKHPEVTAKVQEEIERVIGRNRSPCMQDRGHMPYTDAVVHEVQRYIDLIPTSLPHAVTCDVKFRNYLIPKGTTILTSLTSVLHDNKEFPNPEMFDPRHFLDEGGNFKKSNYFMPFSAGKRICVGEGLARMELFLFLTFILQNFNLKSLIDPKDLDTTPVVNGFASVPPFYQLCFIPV
Sequence of Cytochrome P450 1A2 (Homo sapiens) (P05177 whole entry, looked up): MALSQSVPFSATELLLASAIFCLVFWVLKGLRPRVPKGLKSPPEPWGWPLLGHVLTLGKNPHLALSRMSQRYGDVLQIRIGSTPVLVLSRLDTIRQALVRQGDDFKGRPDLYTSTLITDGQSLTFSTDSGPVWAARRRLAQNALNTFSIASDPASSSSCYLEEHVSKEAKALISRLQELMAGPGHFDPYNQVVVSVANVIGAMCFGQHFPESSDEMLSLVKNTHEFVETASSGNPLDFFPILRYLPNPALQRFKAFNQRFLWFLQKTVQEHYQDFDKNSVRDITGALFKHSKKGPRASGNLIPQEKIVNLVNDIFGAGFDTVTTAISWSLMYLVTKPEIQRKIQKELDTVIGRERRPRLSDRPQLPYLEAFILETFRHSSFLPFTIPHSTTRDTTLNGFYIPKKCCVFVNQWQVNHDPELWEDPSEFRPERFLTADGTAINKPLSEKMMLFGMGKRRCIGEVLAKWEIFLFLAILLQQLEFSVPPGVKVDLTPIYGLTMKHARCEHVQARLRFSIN
Sequence of Cytochrome P450 2D6 (Homo sapiens) (P10635 whole entry, looked up): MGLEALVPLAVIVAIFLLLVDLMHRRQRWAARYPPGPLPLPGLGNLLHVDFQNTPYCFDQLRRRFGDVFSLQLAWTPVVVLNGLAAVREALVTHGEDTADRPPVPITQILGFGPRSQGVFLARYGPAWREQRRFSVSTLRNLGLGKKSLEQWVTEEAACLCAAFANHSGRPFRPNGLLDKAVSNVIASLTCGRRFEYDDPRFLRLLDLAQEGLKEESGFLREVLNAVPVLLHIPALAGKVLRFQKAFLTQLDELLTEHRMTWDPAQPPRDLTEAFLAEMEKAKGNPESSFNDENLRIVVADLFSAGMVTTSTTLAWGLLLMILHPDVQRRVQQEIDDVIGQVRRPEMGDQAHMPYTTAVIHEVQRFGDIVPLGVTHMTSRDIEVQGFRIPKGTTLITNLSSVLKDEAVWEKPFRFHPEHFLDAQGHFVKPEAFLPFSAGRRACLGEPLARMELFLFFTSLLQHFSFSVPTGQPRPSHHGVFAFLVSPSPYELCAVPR
Sequence of Voltage-gated inwardly rectifying potassium channel KCNH2 (Homo sapiens) (Q12809 whole entry, looked up): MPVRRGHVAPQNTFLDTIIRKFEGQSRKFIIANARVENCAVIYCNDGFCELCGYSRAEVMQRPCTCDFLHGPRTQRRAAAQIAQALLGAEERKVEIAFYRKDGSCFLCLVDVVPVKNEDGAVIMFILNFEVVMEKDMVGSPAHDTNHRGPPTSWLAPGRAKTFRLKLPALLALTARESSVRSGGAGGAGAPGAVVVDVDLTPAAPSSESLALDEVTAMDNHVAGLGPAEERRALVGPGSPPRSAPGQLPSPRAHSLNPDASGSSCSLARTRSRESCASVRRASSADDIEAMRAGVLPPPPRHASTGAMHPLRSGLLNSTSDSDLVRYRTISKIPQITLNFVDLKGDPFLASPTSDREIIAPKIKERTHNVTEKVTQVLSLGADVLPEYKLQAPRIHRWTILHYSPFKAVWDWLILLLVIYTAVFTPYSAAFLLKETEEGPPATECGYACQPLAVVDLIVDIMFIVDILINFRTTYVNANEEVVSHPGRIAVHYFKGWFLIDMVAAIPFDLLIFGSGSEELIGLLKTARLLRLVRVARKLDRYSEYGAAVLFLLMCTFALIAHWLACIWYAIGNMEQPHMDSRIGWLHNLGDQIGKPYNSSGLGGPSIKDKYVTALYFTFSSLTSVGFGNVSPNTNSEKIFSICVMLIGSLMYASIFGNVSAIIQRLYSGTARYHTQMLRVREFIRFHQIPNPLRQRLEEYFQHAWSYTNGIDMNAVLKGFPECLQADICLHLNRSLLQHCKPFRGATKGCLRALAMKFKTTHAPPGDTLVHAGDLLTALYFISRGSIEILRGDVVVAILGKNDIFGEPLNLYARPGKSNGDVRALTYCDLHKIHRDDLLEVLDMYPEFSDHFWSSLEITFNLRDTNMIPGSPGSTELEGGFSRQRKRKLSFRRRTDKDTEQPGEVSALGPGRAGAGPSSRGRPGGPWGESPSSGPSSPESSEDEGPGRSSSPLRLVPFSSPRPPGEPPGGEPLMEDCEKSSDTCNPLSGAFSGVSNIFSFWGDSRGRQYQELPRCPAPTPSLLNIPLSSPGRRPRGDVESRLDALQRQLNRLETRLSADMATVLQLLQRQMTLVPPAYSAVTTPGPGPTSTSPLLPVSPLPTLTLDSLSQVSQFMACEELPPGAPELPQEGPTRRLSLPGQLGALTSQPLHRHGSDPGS
Sequence of Cytochrome P450 2C9 (Homo sapiens) (P11712 whole entry, looked up): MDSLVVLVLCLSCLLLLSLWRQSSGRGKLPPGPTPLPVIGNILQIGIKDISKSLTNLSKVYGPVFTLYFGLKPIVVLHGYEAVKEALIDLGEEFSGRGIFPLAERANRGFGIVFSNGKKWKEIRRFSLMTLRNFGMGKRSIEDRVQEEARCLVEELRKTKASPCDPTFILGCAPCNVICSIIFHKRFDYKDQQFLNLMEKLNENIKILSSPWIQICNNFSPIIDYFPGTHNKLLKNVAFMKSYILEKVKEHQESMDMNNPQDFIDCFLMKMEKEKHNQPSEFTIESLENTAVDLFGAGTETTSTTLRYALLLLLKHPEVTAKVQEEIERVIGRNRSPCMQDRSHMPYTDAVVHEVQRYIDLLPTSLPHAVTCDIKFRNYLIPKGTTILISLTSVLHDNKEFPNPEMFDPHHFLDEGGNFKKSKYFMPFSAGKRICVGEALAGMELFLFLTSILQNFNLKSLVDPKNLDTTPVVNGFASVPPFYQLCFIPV

As for `CCN(C)N=O`, the Potency entry in assay [1], in [2], in assay [3], in assay [4], in [5] and in assay [6] was “inactive” each time. Moreover, the Potency entry in assay [7] and in [8] was “inactive” each time.

For `O=C(NC(=O)c1c(F)cccc1F)Nc1cc(Cl)c(Oc2ncc(C(F)(F)F)cc2Cl)c(Cl)c1`, the Potency result in assay [9], in [2], in assay [3], in [4], in assay [10] and in [7] was “inactive” each time. Besides, the Potency result in assay [8] was “inactive”.

Consider `CCCN(CC1CC1)c1c([N+](=O)[O-])cc(C(F)(F)F)cc1[N+](=O)[O-]`, for which the Potency entry in assay [1], in assay [2], in [3], in assay [4] and in [7] was “inactive” in each case. In addition, the Potency in [5] was 20 µM (active); in assay [6], 31.7 µM (active).

As to `CC(=O)c1cc2c(cc1C)C(C)(C)C(C)CC2(C)C` (centres undefined), the Potency result in assay [9], in assay [2], in assay [3] and in assay [4] was “inactive” in each case. For the same compound, the Potency in [6] was 35.6 µM (active); in assay [7], 13.8 µM (active); in assay [8], 25.2 µM (active).

As for `Clc1cc(C(Cl)(Cl)Cl)cnc1Cl`, the Potency result in assay [9], in assay [2], in assay [3], in assay [4] and in assay [7] was “inactive” each time. In addition, the Potency in assay [10] was 7.96 µM (active); in assay [8] it was 8.94 µM (active).

Take `O=C(NCc1cccnc1)Nc1ccc([N+](=O)[O-])cc1`: the Potency result in assay [1], in assay [2], in assay [3] and in assay [7] was “inactive” in each case. In addition, the Potency in assay [4] is 35.6 µM (active); in assay [5] it was 2 µM (active); in assay [6], 5.03 µM (active); in assay [10] it was 17.8 µM (active); in assay [8] it was 0.796 µM (active).

As to `CCCCCCC#N`, the Potency result in [1], in assay [2], in [3], in [6], in assay [7] and in assay [8] was “inactive” in each case. Besides, the Potency was 38.7 µM (active) in assay [4], 68.8 µM (active) in assay [5] and 38.7 µM (active) in assay [10].

Consider `CC/C(=N\OC/C=C/Cl)C1=C(O)CC(C2CCOCC2)CC1=O` (centres undefined), for which the Potency entry in assay [1], in assay [2], in assay [3], in assay [4] and in assay [7] was “inactive” each time. Also, the values for the Potency in assay [5], in assay [6] and in assay [8] were 70.9 µM (active), 31.7 µM (active) and 31.7 µM (active), respectively.

In the case of `COP(=S)(Oc1cc(Cl)c(Br)cc1Cl)c1ccccc1` (centres undefined), the Potency in assay [9] was 63.3 µM (active); in [3] it was 8.94 µM (active); in [5], 0.224 µM (active); in [6], 0.796 µM (active); in assay [10] it was 15.9 µM (active); in assay [8] it was 7.1 µM (active). Moreover, in [7], the Potency result was “inactive”.

On to `CCOC(=O)[C@]1(c2ccccc2)Oc2ccccc2[C@@H]1N`, for which the Potency in assay [9] is 79.6 µM (active); in assay [4] it was 0.2 µM (active); in assay [5] it was 35.6 µM (active); in assay [10], 63.3 µM (active); in [7], 3.09 µM (active). In assay [3], the Potency entry is “inactive”.

Regarding `O=C1C(=O)c2cccc3cccc1c23`, the Potency entry in assay [9], in assay [3], in assay [7] and in assay [8] was “inactive” each time. Moreover, the Potency in assay [5] was 39.9 µM (active); in [10], 8.93 µM (active).

Take `COc1nn(CSP(=S)(OC)OC)c(=O)s1`: the Potency result in [1], in [2], in assay [3] and in assay [7] was “inactive” throughout. For the same compound, the Potency was 31.7 µM (active) in assay [4], 0.633 µM (active) in assay [5], 5.48 µM (active) in assay [6] and 7.96 µM (active) in assay [10].

Turning to `CN1[C@@H]2CC[C@H]1CC(OC(=O)c1cc(Cl)cc(Cl)c1)C2` (some centres undefined), the Potency result in assay [1], in assay [2], in assay [3], in [5], in assay [6] and in assay [8] was “inactive” in each case. The Potency was 0.055 µM (active) in assay [4] and 7.56 µM (active) in assay [7].

`c1ccc(C2CC2)c(OCC2=NCCN2)c1`: the Potency entry in [1], in assay [2], in assay [3], in assay [5], in [6] and in assay [7] was “inactive” each time. In [8], the Potency result is “inactive”. For the same compound, in assay [4], the Potency was 4.36 µM (active).

For `O=C(Nc1ccccc1)Nc1ccnc(Cl)c1`, the Potency result in [1], in assay [2], in assay [3] and in assay [7] was “inactive” each time. Moreover, the Potency in assay [4] was 39.9 µM (active); in assay [5] it was 35.6 µM (active); in assay [6], 10 µM (active); in assay [10], 20 µM (active).

Take `Cn1cc[n+](C)c1` (tested in a mixture with another compound): the Potency entry in assay [1], in [2], in [3], in [4], in assay [6] and in [10] was “inactive” in each case. Further, the Potency result in [7] and in [8] was “inactive” throughout.

Turning to `CCOP(=O)(OCC)Oc1ccc([N+](=O)[O-])cc1`, the Potency in assay [4] is 1.61 µM (active) and 1.59 µM (active); in assay [5] it was 1.61 µM (active) and 1.78 µM (active); in [6], 64 µM (active); in [10], 32.1 µM (active) and 31.7 µM (active). Also, the Potency result in assay [7] and in assay [8] was “inactive” in each case.

For `NS(=O)(=O)C(F)(F)C(F)(F)C(F)(F)C(F)(F)C(F)(F)C(F)(F)C(F)(F)C(F)(F)F`, the Potency entry in [1], in [2], in assay [3], in assay [4], in assay [10] and in assay [7] was “inactive” each time. Also, the Potency result in assay [8] was “inactive”. Also, the Potency in [6] is 0.633 µM (active).

With `COC(=O)C(C)N(C(=O)Cc1ccccc1)c1c(C)cccc1C` (centres undefined), the Potency result in [1], in [2], in assay [3], in [10], in assay [7] and in assay [8] was “inactive” each time. The Potency was 3.56 µM (active) in assay [5] and 22.4 µM (active) in [6].

Regarding `C=CCN1CC[C@]23c4c5ccc(O)c4O[C@H]2C(=O)CC[C@@]3(O)[C@H]1C5`, the Potency result in [7] was “inactive”.

With `O=C=Nc1ccc(Cl)cc1`, the Potency result in [2], in assay [3], in [4], in assay [7] and in assay [8] was “inactive” throughout. Besides, the Potency is 2 µM (active) in assay [5] and 7.96 µM (active) in [6].

`O=S(=O)(Cl)c1ccccc1`: the Potency result in [1], in [2], in assay [3], in assay [5], in [6] and in assay [10] was “inactive” in each case. In addition, the Potency entry in assay [7] and in assay [8] was “inactive” in each case.
